From PubChem BioAssay AID2685 (National Center for Advancing Translational Sciences (NCATS), 2010)
In all, about 320,000 compounds went through this assay and about 2,100 (0.66%) were called active. Another 53% or so got no clear call; they are omitted. The call rests on the fitted dose curve; in most records, active means well fitted inhibition curve with a large enough effect in the signal ratio, with a control signal flat (not every such curve was filed as active); inconclusive means small, poorly fitted or top-dose-only effect, or effect the other way, or a change in a side signal; inactive means flat fitted curve, though single readings scatter; the % refers to the signal ratio. What follows is part of a selection rich in actives, with near analogues and random picks from the rest.

Assay: qHTS Assay for Lipid Storage Modulators in Drosophila S3 Cells;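 on cell number change: cells counted by Cell Tracker Red CMTPX staining in the red channel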; on lipid storage change, negative = inhibition: on the % scale 0 is the no-effect control and ±100 the full control effect
Conditions: BODIPY lipid droplet fluorescence, 18-24 h, cells fed with added oleic acid; cell number change: measured here: cell count max response; series mostly up to 46.1 µM; lipid storage change, negative = inhibition: at the top concentration
How it was run: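 Drosophila S3 cells loaded with oleic acid (400 uM, as added) and compounds at several concentrations; lipid droplets imaged by 488-nm laser-scanning cytometry, 500–530 nm intensity and object ratio to cell channel. Percent activity normalized to 20 uM Triacsin C.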
Potency means the concentration at half of the fitted maximal effect.

Row | Structure (SMILES) | outcome | lipid storage change, negative = inhibition | cell number change [%] | Potency
1 | Cc1ccc(C(C(=O)NCc2ccc(F)cc2)N(Cc2ccco2)C(=O)c2snc(C(N)=O)c2N)o1 (centres undefined) |  |  | -23 | 13 µM (active)
2 | CCOC(=O)C(NC(=O)NC1CCCCC1)(c1ccccc1)C(F)(F)F (centres undefined) |  |  | -7.07 | 7.31 µM (active)
3 | CCC(=O)N1CCN(c2ccc(NC(=O)c3ccc4c(c3)OCCO4)cc2)CC1 |  | 1.66% (inactive) | 25.3 | 
4 | Cc1ccc(-n2c(N)cc(=O)nc2SCC(=O)NC2CCCCC2)cc1C |  | 4.5% (inactive) | -3.12 | 
5 | CC1CN(C(=O)Cn2c(=O)oc3ccccc32)CC(C)O1 (centres undefined) |  | 17.6% (inactive) | 13.4 | 
6 | COc1ccc(C(=O)Oc2cc(/C=N/NS(=O)(=O)c3ccccc3)ccc2OC)cc1 | inactive |  | -2.45 | 
7 | CC(=O)Nc1nc2cc([N+](=O)[O-])ccc2s1 |  | 5.34% (inactive) | -7.82 | 
8 | O=C(c1ccccc1)N1CCN(c2ccccc2F)CC1 | inactive |  |  | 
9 | CC(=O)c1ccc(NC(=O)CSc2nnc(C3CC3)n2C)cc1 |  |  | 24.2 | 1.84 µM (active)
10 | O=C(CN1C(=O)c2ccccc2C1=O)Nc1ccc(-c2nc3ccccc3o2)cc1 | inactive |  |  | 
11 | CCC(C)(C)NC(=O)CN(C(=O)c1csnn1)c1cccc2c1CCCC2 |  | -4.03% (inactive) | -10.5 | 
12 | Cc1cc(NC(=O)C(C)SCC(=O)Nc2nc3c(F)cc(F)cc3s2)no1 (centres undefined) |  | -0.525% (inactive) | -16.6 | 
13 | Cc1ccc(CNC(=O)C2(C)Oc3ccccc3NC2=O)cc1 (centres undefined) | inactive |  | -6.1 | 
14 | N/C(=N\OC(=O)Cc1ccccc1[N+](=O)[O-])c1cccc(Br)c1 |  | -1.94% (inactive) | -2.3 | 
15 | CNc1nc(N)c([N+](=O)[O-])c(Nc2ccccc2OC)n1 |  | 9.33% (inactive) | 11.2 | 
16 | CCOC(=O)C1(Cc2ccccc2C(F)(F)F)CCN(C2CCN(C(C)=O)CC2)CC1 |  | 6.45% (inactive) | 11.4 | 
17 | COc1cccc(NC(=O)C2CC(=O)n3cnnc3S2)c1 (centres undefined) |  | -20.3% (inactive) | -29 | 
18 | Cc1ccc(C)c(S(=O)(=O)Nc2ccc(C(=O)NCC(c3ccco3)N3CCCCC3)cc2)c1 (centres undefined) |  | -6.69% (inactive) | 16 | 
19 | Cn1cc(CN2CCCC(CNC(=O)c3ccc4c(c3)OCO4)C2)c2ccccc21 (centres undefined) |  | 13.4% (inactive) | -1.43 | 
20 | CC(=O)N1CCc2cc(Br)cc(S(=O)(=O)NCCCN3CCCC(C)C3)c21 (centres undefined) |  | 6.45% (inactive) | -1.7 | 
21 | O=C(Nc1ccc(C(=O)N2CCOCC2)cc1)c1cnn2c(C(F)F)cc(-c3ccccc3)nc12 |  | 12.7% (inactive) | 19.9 | 
22 | COc1ccnc(Oc2cc(Cl)cc(Cl)c2)c1C#N |  | 10.2% (inactive) | 16.7 | 
23 | Cc1ccc(SCc2ccc(C(=O)NCc3cccnc3)cc2)cc1 |  | -18.4% (inactive) | 5.01 | 

Row | Structure (SMILES) | outcome | lipid storage change, negative = inhibition | cell number change [%] | Potency
24 | CCO[C@@H]1OC(C(=O)N2CCCCCCC2)=C[C@H](C2CCCCC2)[C@H]1CCCO |  | -29.6% (inactive) | -14.4 | 
25 | CCOC(=O)[C@H]1[C@H]2COc3ccc(C)cc3[C@@H]2N2C(=O)c3cc(F)ccc3NC(=O)[C@@]12C |  | 11.9% (inactive) | -22.1 | 
26 | CCc1c(C)nc(N)n2c(SCC(=O)N3CCN(c4ccccc4F)CC3)nnc12 | inactive |  | -1.8 | 
27 | O=C(CCCn1c(=O)[nH]c2ccsc2c1=O)N1CCN(c2ccccn2)CC1 |  | -23.2% (inactive) | -2.15 | 
28 | CC(C)(C)C(=O)NCCN1C(=O)S/C(=C\c2ccc([N+](=O)[O-])cc2)C1=O |  |  | -4.32 | 11.6 µM (active)
29 | Cc1c(OC(C)C(=O)NCc2ccccn2)ccc2c3c(c(=O)oc12)CCC3 (centres undefined) |  |  | -27.2 | 11.6 µM (active)
30 | COc1ccc(NC(=O)CSc2nncs2)cc1S(N)(=O)=O |  | -14% (inactive) |  | 
31 | O=C(COC(=O)c1c2c(nc3ccccc13)/C(=C\c1cccs1)CCC2)Nc1ccccc1Cl |  |  | -12.6 | 0.58 µM (active)
32 | COc1ccc(C)cc1S(=O)(=O)N1CCCCC1 |  | 9.28% (inactive) | 6.88 | 
33 | Nc1nc(-c2ccccc2)c(-c2ccccc2)s1 |  | 2.72% (inactive) |  | 
34 | CC(C)C(=O)Nc1cccc(C(=O)Nc2ccc(S(=O)(=O)N3CCOCC3)cc2)c1 |  |  | -1.62 | 13 µM (active)
35 | N#Cc1ccc(OCC(=O)N/N=C/C2CC=CCC2)cc1 (centres undefined) |  | -10.4% (inactive) | 18.8 | 
36 | COc1cccc(NC(=O)CCNS(=O)(=O)c2ccc3c(c2)CC(C)N3C(=O)C2CC2)c1 (centres undefined) | inactive |  | 4.78 | 
37 | CC12CC3(C)CC(C)(C1)CC(C(=O)NC(=S)N1CCCC1)(C2)C3 |  | 0.446% (inactive) | -0.792 | 
38 | COCCn1c(SCC(=O)NCCc2ccc(OC)c(OC)c2)nc2c([nH]c3ccccc32)c1=O | inactive |  | 5.96 | 
39 | CCC(C)[C@H](NC(=O)NCc1ccccc1Cl)C(=O)OC (some centres undefined) | inactive |  | -19 | 
40 | COC(C[C@H](O)[C@H](C)[C@H](O)COCc1ccccc1)OC |  | -0.509% (inactive) | 11.5 | 
41 | Cc1ccc(-n2ncc3c(SCc4ccccc4)ncnc32)cc1 |  | -1.89% (inactive) | 8.14 | 
42 | O=S(=O)(NCCc1ccccn1)c1ccc(-c2ccccn2)s1 | inactive |  | -6.49 | 
43 | Cc1ccccc1NC(=O)CN(C)S(=O)(=O)c1ccc2c(c1)n(C)c(=O)c(=O)n2C |  |  | 13.4 | 18.4 µM (active)
44 | O=C(O)CCc1nc(-c2cccs2)no1 |  | 1.61% (inactive) | -23 | 
45 | CCC(=O)Nc1ccccc1-c1nc2ccccc2[nH]c1=O | inactive |  | -8.79 | 
46 | CC(Sc1ccccc1)C(=O)N1CCN(S(=O)(=O)c2ccccc2)CC1 (centres undefined) |  |  | 22.7 | 0.0103 µM (active)

Row | Structure (SMILES) | outcome | lipid storage change, negative = inhibition | cell number change [%] | Potency
47 | Cc1ccc(-c2ccc(S(=O)(=O)N3CCCC3)cc2)cc1 |  | 14.6% (inactive) |  | 
48 | O=C(O)c1cc(-c2ccc(Cl)c(Cl)c2)n(-c2ccc(F)cc2)n1 |  | 1.09% (inactive) | 20.6 | 
49 | COc1ccc(NC(=O)C2CSC(C)(C)N2C=O)cc1 (centres undefined) | inactive |  | 7.51 | 
50 | O=c1cc(N2CCCCCC2)[nH]c(=O)n1-c1ccc(Cl)cc1 |  | -7.58% (inactive) | -2.94 | 
51 | Cc1cc(C)nc(N2CCC(C(=O)NC3CC3)CC2)n1 |  |  | 11.7 | 0.58 µM (active)
52 | Cc1ccc(C)c(NC(=O)CSc2nc(C)cc(C)c2C#N)c1 |  | 11.2% (inactive) | -1.26 | 
53 | O=C(NC(Cc1ccccc1)C(=O)O)c1ccccc1 (centres undefined) |  | -0.615% (inactive) | -3.84 | 
54 | CC12CC3(C)CC(C)(C1)CC(C(=O)NCC(=O)O)(C2)C3 |  |  | -16.9 | 1.46 µM (active)
55 | Cc1cc(Cn2nc(-c3ccccc3)cc2C(=O)NCC2CC2)on1 |  | -21.7% (inactive) | -12.8 | 
56 | O=C(CNC(=O)c1ccccc1)OCc1cccc([N+](=O)[O-])c1 |  | 0.419% (inactive) | -2.11 | 
57 | O=C(O)CCCC(=O)N1CCOCCOCCOCCOCC1 |  | -7% (inactive) | 22.2 | 
58 | O=C(NCc1csc2ccc(Cl)cc12)Nc1ccccc1 | inactive |  | -21.1 | 
59 | Cc1nn(-c2ccccc2)c(C)c1-c1ccccc1O |  |  | -20.1 | 7.31 µM (active)
60 | O=C(NC1(C(=O)NC2CCCCC2)CCCCC1)c1ccc2c(c1)OCO2 |  | -0.326% (inactive) | 4.66 | 
61 | COCCNc1ncnc2nc[nH]c12 |  | 0.95% (inactive) | 7.15 | 
62 | O=c1[nH]cnc2scc(-c3ccccc3)c12 |  | 2.34% (inactive) | -0.547 | 
63 | CN(C)S(=O)(=O)N1CCN(S(=O)(=O)N2CCOCC2)CC1 |  | 0.943% (inactive) | 6.09 | 
64 | CN(CC(=O)Nc1ccc(N2CCOCC2)cc1)C(=O)C12CC3CC(CC(C3)C1)C2 |  | -1.21% (inactive) | 0.396 | 
65 | CCOC(=O)Cc1csc(NC(=S)NC(=O)c2ccc(C)cc2)n1 |  | 8.49% (inactive) | 12.7 | 
66 | O=C(CC(=O)N/N=C/c1ccccc1)NCc1ccccc1 | inactive |  | 2.89 | 
67 | COc1cccc(OCc2cc(C(=O)N3CCC(c4ccncc4)CC3)no2)c1 |  |  |  | 4.11 µM (active)
68 | COc1cc(C=O)ccc1OC(=O)c1ccncc1 |  | 2.65% (inactive) | -18.5 | 
69 | COc1ccc(NC(=O)CN(C)C(=O)c2cn(-c3ccccc3)nc2-c2ccc(F)cc2)cc1 |  | -10.5% (inactive) | -10.6 | 

Row | Structure (SMILES) | outcome | lipid storage change, negative = inhibition | cell number change [%] | Potency
70 | COc1ccc(CN2CC(C(=O)NCCc3ccc(C)cc3)CC2=O)cc1 (centres undefined) |  | 6.44% (inactive) | 1.29 | 
71 | N#Cc1ccccc1OCC(=O)NCC(c1ccc(F)cc1)N1CCOCC1 (centres undefined) | inactive |  | 17.7 | 
72 | Cc1cc(C)cc(Oc2ccc(C(F)(F)F)cc2C#N)c1 | inactive |  |  | 
73 | COc1ccc(C(=O)N(CCc2ccccc2)Cc2cccs2)c(OC)c1 |  |  | -11.1 | 13 µM (active)
74 | CCc1cc(C(=O)Nc2nc(-c3ccccn3)cs2)sc1C |  |  | 3.52 | 5.17 µM (active)
75 | CCCN(C(=O)C1=COCCO1)c1c(N)n(Cc2ccccc2)c(=O)[nH]c1=O |  | 5.43% [at 0.0737 µM] (inactive) | -8.42 | 
76 | Cc1csc(NC(=O)c2cnc3ccccc3n2)n1 |  |  |  | 1.64 µM (active)
77 | COc1cc(OC)cc(C(=O)/C=C2\Sc3ccccc3N2C)c1 |  | 0.116% (inactive) | 2.87 | 
78 | CCC(C)[C@@H](C(=O)N1CCNCC1)n1cc(CCCN=C(N)N)nn1 (some centres undefined) |  | -8.66% (inactive) | -4.28 | 
79 | CCc1nc2oc3ccccc3c(=O)c2c(=O)n1CCOC |  | -1.96% [at 9.22 µM] (inactive) | 14.4 | 
80 | O=C(O)c1cccc(NC(=S)NC(NC(=O)c2cccc([N+](=O)[O-])c2)C(Cl)(Cl)Cl)c1 (centres undefined) | inactive |  | -10.1 | 
81 | O=C(Nc1ccc(NC(=O)c2cccs2)cn1)c1ccccc1 |  | -16.2% (inactive) | 8.82 | 
82 | CC1CCN(C2(O)C(=O)Nc3ccc([N+](=O)[O-])cc32)CC1 (centres undefined) |  | 19.6% (inactive) | -1.63 | 
83 | Cn1ncc(Br)c1C(=O)Nc1ccc(F)cc1F |  | 7.86% (inactive) | 0.403 | 
84 | COc1ccccc1/C=c1\sc2nc(-c3ccccc3OC)nn2c1=O |  | -3.78% (inactive) | -6.9 | 
85 | CCCCCN(C(=O)CCC(=O)OC(C)C(=O)NCc1ccccc1)c1c(N)n(CCCC)c(=O)[nH]c1=O (centres undefined) |  | 4.2% [at 0.0737 µM] (inactive) | -30.3 | 
86 | O=C(Cn1cnc2c(cnn2-c2ccccc2)c1=O)Nc1ccc(S(=O)(=O)N2CCOCC2)cc1 |  | 0.0141% (inactive) | -0.435 | 
87 | Nc1nc(SCc2nnc(SCC(=O)O)n2-c2ccccc2)nc2sc3c(c12)CCCC3 |  |  | 3.22 | 23.1 µM (active)
88 | CC1(C)c2[nH]c3ccccc3c2C[C@H]2C(=O)N(CCCO)CC(=O)N21 |  | -9.62% (inactive) | 7.32 | 
89 | CCOC(=O)N1CCN(C(=O)CN(c2cccc(C)c2)S(=O)(=O)c2ccc(C)cc2)CC1 |  |  | 6.11 | 5.8 µM (active)
90 | O=C(CN(C(=O)CCC(=O)Nc1nccs1)c1ccc2c(c1)OCO2)NCC1CCCO1 (centres undefined) | inactive |  | 2.62 | 
91 | COC(=O)C1(C)NC(c2ccc(O)cc2)C2C(=O)N(c3ccc(C)cc3)C(=O)C21 (centres undefined) |  | -17% (inactive) | -4.99 | 
